Screens: PubChem, several laboratories
3CLpro inhibitor: SARS-CoV 3CLpro protease inhibitors, primary screen, biochemical, quenched FRET | recombinant SARS-CoV 3CLpro, quenched FRET peptide cleavage | inhibition, % at 6 µM | 290,000 tested, 0.14% active | AID 1706, 2009; in the data active = inhibition above about 12%
PriA SSB inh: inhibitors of Klebsiella pneumoniae PriA binding to SSB C-terminal tail, primary screen, biochemical, AlphaScreen. AlphaScreen SSBct-PriA binding, biotinylated peptide. inhibition, % at 33 µM. 430,000 tested, 0.6% active. AID 1272365, 2023; in the data active = inhibition mostly above about 37%, no sharp cut-off; inactive = mostly below about 20%;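 note: plate controls were negative control peptide for no effect and reference peptide for full effect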
BJeLR viability: MLPCN primary cell-based screen for lethality selective to Ras in HRASV12 cells; BJeLR (HRASV12) viability, CellTiter-Glo ATP luminescence, 48 h; inhibition, % (concentration not given with the values); 300,000 tested, 0.17% active; AID 1554, 2009; in the data active = inhibition above about 50%
* marks the source's active call; other numbers are inactive results; i = inactive; . = not tested or not shown; ! = not confirmed by another sample. In the library only some 0.78% were active in any assay of this set; here they are far more common.

SMILES	3CLpro inhibitor	PriA SSB inh	BJeLR viability
O=C(Nc1ccc(S(=O)(=O)c2ccccc2)cc1)c1cccc(S(=O)(=O)N2CCCC2)c1	.	-17	.
O=C(Nc1nc(-c2ccccn2)cs1)c1c[n+]2cccnc2[nH]1	.	99*	.
CN(C)c1oc(-c2ccc(OCc3ccccc3)cc2)nc1C#N	-4	3	2
Cc1c(Cl)ccc2sc(N(Cc3ccccc3)C(=O)c3ccn(C)n3)nc12	.	-5	.
O=C(Nc1nc(-c2ccccn2)cs1)c1cc2c(s1)CCCC2	.	51	.
CCc1ccc(NC(=O)c2cnn3ccccc23)cc1	-2	-13	11
COc1ccccc1-c1nnc(NC(=O)c2cc(=O)c3ccccc3o2)o1	.	6	.
CC(NC(=O)Nc1cccc(Cl)c1)C(c1cccs1)N1CCN(c2ccccc2F)CC1 (stereo unspecified)	.	-9	.
CCCCCCCCCCSCc1ccc(O)c2ncccc12	.	57	.
CCCCn1c(NS(=O)(=O)c2ccc(C)cc2)c(S(=O)(=O)c2ccc(C)cc2)c2nc3ccccc3nc21	.	62*	.
N#Cc1ccc(CSc2nc(CC(=O)NCCc3c[nH]c4ccccc34)cc(=O)[nH]2)cc1	.	7	.
COCCn1cc(NC(=O)N2CCN(C(=O)c3ccco3)CC2)c2ccccc21	.	-13	.
CCOC(=O)c1c(CSC(=N)N)n(-c2ccc(C)cc2)c2cc(Br)c(OC(C)=O)cc12	5	10	84*
O=C(NCCOc1ccc(-c2ccccn2)nn1)[C@H]1CC(=O)N(c2cccc(Br)c2)C1	.	100*	.
O=C(CCc1csc(NS(=O)(=O)c2ccccc2)n1)NCCc1c[nH]c2ccccc12	.	5	.
Cc1c(Cl)ccc2sc(N(CCCn3ccnc3)C(=O)c3ccco3)nc12	.	69*	.
Cc1ccc(NS(=O)(=O)c2ccc(NC(=O)CN(c3cc([N+](=O)[O-])ccc3C)S(C)(=O)=O)cc2)c(C)c1	1	25	65*
O=C1C2C(c3ccccc3)C=CC(c3ccccc3)C2C(=O)N1c1ccncc1 (stereo unspecified)	1	3	3
CCOC(=O)c1c2c(n(C)c1C)C(=O)C(=O)c1ccc(Br)cc1-2	-6	-5	55*
COCCNC(=O)N1CCC(Oc2ncccc2Cl)CC1	.	-6	.
O=C1C(c2ccccc2)=C(N2CC2)c2ccccc21	0	41*	4
Cc1cccc(NC(=O)C2CCN(S(C)(=O)=O)CC2)n1	.	-7	.
O=C(CS(=O)(=O)c1ccc(Cl)s1)Nc1cc(F)ccc1F	.	2	.
CCOc1ccc(NC(=O)c2snnc2C)c([N+](=O)[O-])c1	.	52*	.
Clc1cc2c(c3ncccc13)OCN(Cc1cccnc1)C2	.	101*	.
SMILES	3CLpro inhibitor	PriA SSB inh	BJeLR viability
CCCCc1cc(=O)oc2c(CN(C)C)c(O)ccc12	-3	-9	-7
CN1NC(C(=O)Nc2nc(-c3ccccn3)cs2)=CCC1=O	.	124*	.
Clc1ccc(-c2nc(-c3ccccn3)no2)cc1Cl	3	-10	25
O=[N+]([O-])c1nn(-c2ccc3c(c2)OCCO3)n(O)c1=Nc1ccc(Cl)cc1	6	21	7
COc1ccc2ccccc2c1-c1sc(Nc2ccccc2)n[n+]1-c1ccc(F)cc1	-2	39*	15
COc1cccc(/C=C2/SC(=S)N(CCCC(=O)Nc3ccc(O)cc3)C2=O)c1	-3	18	24
COc1ccccc1/C=C/C=Nc1c(C)n(C)n(-c2ccccc2)c1=O	.	9	.
O=[N+]([O-])c1ccc(N2CCOCC2)cc1N1CCCCC1	2	14	-4
CC1CCN(S(=O)(=O)Nc2cccc3cccnc23)CC1	.	-53	.
Cc1c(/C=N/Nc2nc3ccccc3[nH]2)c2ccccc2n1C	-1	i	65*
Cc1cc(-c2nc3cccnc3s2)ccc1NC(=O)c1ccc(Br)o1	.	-14	.
CO/N=C\c1c(N(C(C)C)C(C)C)nc2ccc(C)cn2c1=O	.	-4	.
Cc1nnsc1C(=O)N(CCN1CCOCC1)c1nc2c(S(C)(=O)=O)cccc2s1	.	-6	.
O=C(c1ccco1)N(CCCn1ccnc1)c1nc2c(Cl)cccc2s1	.	64	.
Cc1cc(I)ccc1NC(=O)CSc1cccc2cccnc12	.	45	.
O=C(O)c1cncc2c1NCCC2	.	-5	.
Cc1cccc(C)c1NC(=O)c1ccc2nnsc2c1	.	-21	.
CCCN1CCCc2cc(CCNC(=O)c3cccc(F)c3)ccc21	.	41*	.
Cc1ccc(S(=O)(=O)NNC(=NS(=O)(=O)c2ccccc2)c2ccccc2)cc1	.	-5	.
COc1cc(S(N)(=O)=O)c(OC)cc1N	-3	-7	-1
CCCCCCCCn1c(NS(=O)(=O)c2ccc(C)cc2)c(S(=O)(=O)c2ccccc2)c2nc3ccccc3nc21	.	50	.
CC(C)C1Cc2c(sc3ncnc(NN)c23)CO1 (stereo unspecified)	-2	46*	-9
N#Cc1nc(-c2cccs2)oc1NCCc1ccccc1	6	21	5
CCOC(=O)c1oc2ccccc2c1NC(=O)c1ccc(Br)s1	.	-3	.
CN1C=CC=C/C1=C(/C#N)c1nc(-c2ccccc2)cs1	.	99*	.
SMILES	3CLpro inhibitor	PriA SSB inh	BJeLR viability
Cc1ccc(C(C)C)c(OCc2ccc(C(=O)N/N=C/c3cccc(O)c3O)cc2)c1	1	.	74*
O=C1OC(Nc2cc(Br)cc3cccnc23)c2ccccc21 (stereo unspecified)	6	74*	4
CCc1cc2c(=O)c(Oc3ccc(F)cc3)c(C(F)(F)F)oc2cc1OCc1cnn(-c2ccccc2)c1	.	5	.
CCOc1ccccc1C(=O)N1CCN(c2cccc(Cl)c2)CC1	6	6	53*
CCC(C)(C)c1ccc(OCC(=O)Nc2ccc(C(=O)CC(=O)Nc3cccc(OC)c3)cc2)c(C(C)(C)CC)c1	.	-8	.
C=CCNC(=O)COc1ccc([N+](=O)[O-])cc1	.	-9	.
Brc1ccc2c(c1)C(c1ccc(N3CCOCC3)cc1)=NNC(c1cccs1)=N2	-1	13	4
Nc1ccc(/C=C/c2ccccc2)cc1	.	40*	.
CC(=O)Nc1ccc(SCCN2CCOCC2)nn1	.	-15	.
CCOC(=O)c1c(SCC(=O)Nc2cc(C(F)(F)F)ccc2Cl)nc(=O)[nH]c1C	.	1	.
O=C(Nc1nc(-c2ccccn2)cs1)c1ccc(Cl)cc1	.	73*	.
O=c1ccnc(SCc2ccc(O)c3ncccc23)[nH]1	.	106*	.
CCc1nc(N)nc(N)c1-c1ccc(NCCN)c([N+](=O)[O-])c1	.	19	.
COc1ccc(-c2noc(CSc3n[nH]c(=O)c4cc(-c5ccco5)nn34)n2)cc1	.	-8	.
CC1(C)CC(=O)C(C(=N)NC(=O)c2ccccc2)=C(O)C1	.	-13	.
N#Cc1c(NC(=O)c2cccc(C(F)(F)F)c2)sc2c1CCN(Cc1ccccc1)C2	.	-14	.
O=C(C1CC1)N1Cc2cnc(N3CCOCC3)nc2C1	.	-12	.
Cc1cc(C)c2sc(N(CCCN(C)C)C(=O)c3ccc(S(=O)(=O)N4CCc5ccccc5C4)cc3)nc2c1	.	-10	39
Cc1cc(O)c2ncccc2c1	.	15	.
CCc1nc2sc3c(c2c(=O)o1)CCCC3	-7	69*	1
O=S(=O)(O)c1cc(Cl)cc(N=Nc2ccc(O)cc2O)c1O	.	-3	.
